LmPK inh – qHTS Assay for Inhibitors of Leishmania Mexicana Pyruvate Kinase (LmPK). Q27686. purified LmPK, Kinase-Glo ATP luminescence, 1 h. Potency, µM (top dose mostly 57.5 µM), usual class: inhibitors. actives 0.37% (n = 290,000)
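qHTS format; LmPK 0.1 nM; substrates PEP 0.5 mM and ADP 0.1 mM. One-hour room-temperature incubation, then coupled luciferase luminescence; 0.5 nM enzyme wells mark activation.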
RE007 growth inh – qHTS Assay for Inhibitors of the HIV-1 protein Vpr; S. pombe RE007 Vpr strain, BacTiter-Glo ATP luminescence, 24 h; Potency, µM (doses to about 92.2 µM), actives largely listed as inhibitors; actives 0.21% (n = 360,000); AID 651644, 2012; active = well fitted falling curve with a large enough effect; also: nearly all actives have a fitted effect of over 50% in size
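Fission yeast strain RE007, carrying one chromosomally integrated HIV-1 vpr copy, was seeded at OD 0.01 in PMG+AL medium with 23 nL pinned compound. After 24 h at 30 °C and 99% humidity, viability was read by BacTiter-Glo luminescence.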
Cycloheximide cs – Cycloheximide Counterscreen for Small Molecule Inhibitors of Shiga Toxin | cell reporter, cycloheximide protein synthesis inhibition counterscreen | max response, % | actives 12% (n = 300,000) | AID 2314, 2010; in the data active = max response mostly above about 13%, no sharp cut-off; inactive = mostly below about 14%; also: read at 38.3 µM for the half of the compounds with a filed dose
Shiga toxin inh – A qHTS for Small Molecule Inhibitors of Shiga Toxin. Vero cells, Shiga toxin protein synthesis inhibition reporter. inhibition, % at 38.7 µM. actives 9.2% (n = 290,000); in the data active = inhibition mostly above about 28%, no sharp cut-off; inactive = mostly below about 43%
Tb PYK inh – qHTS of Trypanosoma Brucei Inhibitors; pyruvate kinase (Trypanosoma brucei), Q57TT1; TbPYK enzyme, Kinase-Glo Plus ATP luminescence, 45 min; Potency, µM (titrated, usually from 76.8 µM), usual class: inhibitors; actives 0.12% (n = 410,000); AID 624173, 2012; also: nearly all actives have a fitted effect of over 50% in size
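Luminescence from Kinase-Glo Plus, added after a 45-minute room-temperature reaction, served as the end-point read-out. The enzyme and substrate were preincubated with compound before ADP (130 uM final) initiated turnover. Concentration-effect curves came from normalized qHTS data.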
Giardia FBPA inh – qHTS Assay for Inhibitors of Fructose-1,6-bisphosphate Aldolase from Giardia Lamblia. purified Giardia FBPA. Potency, µM (series often up to 59.6 µM), hits mostly inhibitors. actives 0.71% (n = 290,000); also: nearly all actives have a fitted effect of over 55% in size
Target sequence (A8B2U2 whole entry, looked up): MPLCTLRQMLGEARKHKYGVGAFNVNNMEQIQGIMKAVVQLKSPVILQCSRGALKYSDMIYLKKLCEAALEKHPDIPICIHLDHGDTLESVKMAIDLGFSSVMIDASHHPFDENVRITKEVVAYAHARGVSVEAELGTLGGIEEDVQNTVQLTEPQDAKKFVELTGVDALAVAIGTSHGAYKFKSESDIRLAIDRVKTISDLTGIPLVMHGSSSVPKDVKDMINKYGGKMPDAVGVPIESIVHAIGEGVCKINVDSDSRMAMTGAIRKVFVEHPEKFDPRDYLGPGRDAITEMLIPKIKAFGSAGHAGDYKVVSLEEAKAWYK
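40 nM FBPA preincubated 10 min at RT with compound (up to 57.5 uM final), then substrate plus GAPDH/TPI/NAD/arsenate coupling and diaphorase/resazurin added. Fluorescence read after 20 min at RT, 525/598 nm.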
Numbers stand for hits. The entries come from a sample that favours hits as a whole. Unless noted, calls follow the shape of the dose curve; as a rule, active = well fitted curve in the direction sought with a large enough effect; inconclusive = small, poorly fitted or top-dose-only effect, or another doubt; inactive = no such curve, though single readings can be large; an effect the other way counts as inactive or inconclusive.

CCC(=O)Nc1cccc(C(=O)/C=C/c2cccs2)c1 was read as LmPK inh inactive, RE007 growth inh inactive, Cycloheximide cs 36.6, Shiga toxin inh 85.0, Tb PYK inh inactive and Giardia FBPA inh inactive.
O=C(Nc1ccc(C(=O)Nc2ccccc2Cl)cc1)c1cccnc1 was read as LmPK inh inactive, RE007 growth inh inactive, Cycloheximide cs 19.0, Shiga toxin inh 28.7 and Tb PYK inh inactive.
For Oc1c(Cl)cc(Cl)cc1/C=C/c1ccc2cccc(O)c2n1 the results were LmPK inh inactive, RE007 growth inh inactive, Cycloheximide cs inactive, Shiga toxin inh inactive, Tb PYK inh inactive and Giardia FBPA inh inactive.
CCOC(=O)N/N=C\c1ccc(OC/C=C/c2ccccc2)cc1 was read as LmPK inh inactive, RE007 growth inh inactive, Cycloheximide cs inactive, Shiga toxin inh inactive, Tb PYK inh inactive and Giardia FBPA inh inactive.
Cc1ccc(S(=O)(=O)c2nnn3c2nc(NCc2ccc(F)cc2)c2sccc23)cc1C was read as Tb PYK inh inactive.
For CCOC(=O)N1CCN(C(=O)c2c[nH]c3ccc(S(=O)(=O)N(C)c4ccc(OCC)cc4)cc3c2=O)CC1 the results were LmPK inh inactive, RE007 growth inh inactive, Cycloheximide cs inactive, Shiga toxin inh inactive and Tb PYK inh inactive.
`CCOc1ccccc1NC(=O)Nc1ccc2c(c1)OCO2` gave LmPK inh inactive, RE007 growth inh inactive, Cycloheximide cs 37, Shiga toxin inh 38, Tb PYK inh inactive and Giardia FBPA inh inactive.
For Cc1ccc2nc(NC(=O)c3ccccc3F)sc2c1 the results were LmPK inh inactive, RE007 growth inh inactive, Cycloheximide cs 39, Shiga toxin inh 83, Tb PYK inh inactive and Giardia FBPA inh inactive.
Screening O=C(c1ccccc1)c1ccc2cc(O)ccc2c1 returned LmPK inh inactive, RE007 growth inh inconclusive, Cycloheximide cs 35.1, Shiga toxin inh 72.3, Tb PYK inh inactive and Giardia FBPA inh inactive.
Screening Cc1c(C)n(Cc2ccccc2)c2ncnc(NN)c12 returned LmPK inh inactive, RE007 growth inh inactive, Cycloheximide cs 15, Shiga toxin inh inactive, Tb PYK inh inactive and Giardia FBPA inh inactive.
`Cc1ccccc1NC(=O)Cn1c(=O)oc2cc(Br)ccc21` gave Tb PYK inh inactive.
Screening COc1ccc(-c2nc3cnc(OC)nc3n(CCc3ccccc3)c2=O)cc1 returned Giardia FBPA inh inactive.
Screening COc1ccc(OC)c(S(=O)(=O)N2CCC(n3c(C)nc4cccnc43)CC2)c1 returned Tb PYK inh inactive.
For CCc1nc(SCc2ccc(Br)cc2)n[nH]1 the results were LmPK inh inactive, RE007 growth inh inactive, Cycloheximide cs 26, Shiga toxin inh 116, Tb PYK inh inactive and Giardia FBPA inh inactive.
Screening CCC(C)/C(C)=N/NC(=O)c1ccc(COc2ccc(Cl)c(C)c2)cc1 (centres undefined) returned LmPK inh inactive, RE007 growth inh inconclusive, Cycloheximide cs 38, Shiga toxin inh inactive, Tb PYK inh inactive and Giardia FBPA inh inactive.
CCOc1ccc(C(C)=O)cc1CSc1nnc(N)s1 was read as LmPK inh inactive, RE007 growth inh inactive, Cycloheximide cs inactive, Shiga toxin inh inactive, Tb PYK inh inactive and Giardia FBPA inh inactive.
`O=C(Nc1ccccc1Cl)c1ccc(C(=O)Nc2ccccc2Cl)cc1` gave RE007 growth inh inactive and Tb PYK inh inactive.
For CCN1CCN(c2nc3c(S(=O)(=O)c4ccc(Br)cc4)nnn3c3ccsc23)CC1 the results were Tb PYK inh inactive.
`COC(=O)C(C(C)=O)C1=C/C(=N\S(=O)(=O)c2ccc(C)cc2)c2ccccc2C1=O` (centres undefined) gave LmPK inh inconclusive, RE007 growth inh inactive, Cycloheximide cs inactive, Shiga toxin inh inactive, Tb PYK inh inactive and Giardia FBPA inh 12.6µM.
CSc1oc(-c2ccc(F)cc2)nc1S(=O)(=O)c1ccccc1 was read as LmPK inh inactive, RE007 growth inh inactive, Cycloheximide cs 19, Shiga toxin inh inactive, Tb PYK inh inactive and Giardia FBPA inh inactive.
`Cc1cc(C)n2nc(CNC(=O)c3ccccc3Cl)nc2n1` gave Tb PYK inh inactive.
Cc1cccc(-c2nnc(-c3ccc(N)cc3)o2)c1 was read as LmPK inh inactive, RE007 growth inh inactive, Cycloheximide cs 35.2, Shiga toxin inh 75.4, Tb PYK inh inactive and Giardia FBPA inh inactive.
For COC(=O)[C@@]1(Cc2ccc(OC)cc2)[C@H]2c3cc(C(=O)N4CCCC4)n(CCc4ccc(O)c(OC)c4)c3C[C@H]2CN1C(=O)c1ccccc1 the results were Giardia FBPA inh inactive.
For Nc1ccccc1SCc1cn2cccnc2n1 the results were LmPK inh inactive, RE007 growth inh inactive, Cycloheximide cs 24, Shiga toxin inh 80, Tb PYK inh inactive and Giardia FBPA inh inactive.
`Cc1cc(N/N=C/c2ccc(Cl)cc2)nc(NCc2ccccc2)n1` gave LmPK inh inactive, RE007 growth inh inactive, Cycloheximide cs inactive, Shiga toxin inh inactive, Tb PYK inh inactive and Giardia FBPA inh inactive.
For CSCC(=O)Nc1nc(-c2ccc3c(c2)OCCO3)cs1 the results were LmPK inh inactive, RE007 growth inh inactive, Cycloheximide cs 51, Shiga toxin inh 119, Tb PYK inh inactive and Giardia FBPA inh inactive.
COc1ccc(CNC(=O)CSCc2ccc(C)cc2)c(OC)c1 was read as Tb PYK inh inactive.
CCOC(=O)/C=C/c1cc(F)c(S(=O)(=O)N2CCN(S(=O)(=O)c3ccc4c(c3)OCCO4)CC2)cc1F was read as Cycloheximide cs inactive and Shiga toxin inh inactive.
Screening O=C(NC1=NCCS1)c1ccc(-c2ccc(Cl)cc2)o1 returned LmPK inh inactive, RE007 growth inh inconclusive, Cycloheximide cs 56, Shiga toxin inh 77, Tb PYK inh inactive and Giardia FBPA inh inactive.
CCCSc1ncnc2c1oc1ccccc12 was read as LmPK inh inactive, RE007 growth inh inactive, Cycloheximide cs 25, Shiga toxin inh inactive, Tb PYK inh inactive and Giardia FBPA inh inactive.
`O=C(CCC(=O)N1CCOc2ccccc21)NCc1cccnc1` gave LmPK inh inactive, RE007 growth inh inactive, Cycloheximide cs inactive, Shiga toxin inh inactive, Tb PYK inh inactive and Giardia FBPA inh inactive.
CC(C)CCNC(=O)/C=C/c1ccc(Br)cc1 was read as LmPK inh inactive, Cycloheximide cs 37, Shiga toxin inh 100, Tb PYK inh inactive and Giardia FBPA inh inactive.
For CC(C)COC[C@H](CN(Cc1ccccc1)c1ccccc1)N1CCCC1 the results were Giardia FBPA inh inactive.
